This is a sample that favours compounds with a hit; in the whole collection about 2.8% have one here.
proKLK7 act = proKLK7 zymogen activators, primary screen, biochemical, fluorescence intensity | Kallikrein-7 (Homo sapiens), P49862 | purified proKLK7, EDANS-DABCYL substrate fluorescence; 100% is mature enzyme control, 0% vehicle | activation, % at 7 µM | 370,000 compounds, 0.9% hits;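 active = activation above the mean of all tested compounds plus 3 SD, computed per campaign excluding outliers beyond control limits, cut at about 13% in these data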
Target sequence (P49862 whole entry, looked up): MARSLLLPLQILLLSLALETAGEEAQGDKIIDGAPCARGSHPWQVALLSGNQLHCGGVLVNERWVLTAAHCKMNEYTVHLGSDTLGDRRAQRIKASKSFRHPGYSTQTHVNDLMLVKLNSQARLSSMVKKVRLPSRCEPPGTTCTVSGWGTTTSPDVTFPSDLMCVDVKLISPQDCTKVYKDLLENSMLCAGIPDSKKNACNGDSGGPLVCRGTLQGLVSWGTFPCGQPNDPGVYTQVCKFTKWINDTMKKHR
PG9 binder = binders of HIV-1 gp120 antibody PG9, primary screen, biochemical, TR-FRET. AID 624416, 2012. 360,000 compounds, 0.43% hits. HIV-1 gp120 / PG9 antibody interaction. TR-FRET gp120-PG9 antibody binding. inhibition, % at 6.7 µM; in the data active = inhibition above about 8.5%
PP5 primary = PP5 phosphatase inhibitors, primary screen, biochemical, fluorescence; Serine/threonine-protein phosphatase 5 (Homo sapiens), P53041; purified PP5c, OMFP substrate fluorescence; inhibition, % at 6.7 µM; 320,000 compounds, 0.18% hits; AID 1987, 2009;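 active = inhibition above the campaign's mean inhibition across all tested compounds plus 3 SD, cut at about 9.5% in these data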;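 also: 0% = DMSO only and 100% = 100 µM cantharidin control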
JMJD2C inh = inhibitors of GASC-1 histone demethylase, primary screen, biochemical, fluorescence, DELFIA europium; GST-JMJD2C(1-420) H3K9me3 demethylation; inhibition, % at 2.35 µM; 330,000 compounds, 0.069% hits; AID 2099, 2009;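 active = more than half of a compound's replicate wells show inhibition beyond 50%, single wells judged on their own value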;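 also: signal counts dimethyl H3K9 product captured on neutravidin plate; 0% = median of DMSO wells and 100% = 0.3 times that DMSO median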
NR1D1 modulator = modulators of Rev-erb alpha DNA binding, primary screen, biochemical, FITC-DNA, fluorescence polarization, uHTS; Nuclear receptor subfamily 1 group D member 1 (Homo sapiens), P20393; AID 1259318, 2017; 370,000 compounds, 0.79% hits; Rev-erbα–FITC-DNA binding, 90 min; activity, % at 10 µM;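 active = activity above about 14%, limit read from the data; passing the limit was not always enough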;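 also: 0% = DMSO wells with 35 nM protein and 100% = DMSO wells with 750 nM protein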
PP1 counter = PP1-alpha phosphatase inhibitors, primary screen, counter-screen for PP5 inhibitor project, biochemical, fluorescence, OMFP substrate, single point; purified PP1alpha; inhibition, % at 6.7 µM; 320,000 compounds, 0.9% hits; AID 2235, 2010;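 active = inhibition above the mean inhibition of all tested compounds plus 3 SD, computed separately for each screening campaign, cut at about 15% in these data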
Target sequence (P62136 whole entry, looked up): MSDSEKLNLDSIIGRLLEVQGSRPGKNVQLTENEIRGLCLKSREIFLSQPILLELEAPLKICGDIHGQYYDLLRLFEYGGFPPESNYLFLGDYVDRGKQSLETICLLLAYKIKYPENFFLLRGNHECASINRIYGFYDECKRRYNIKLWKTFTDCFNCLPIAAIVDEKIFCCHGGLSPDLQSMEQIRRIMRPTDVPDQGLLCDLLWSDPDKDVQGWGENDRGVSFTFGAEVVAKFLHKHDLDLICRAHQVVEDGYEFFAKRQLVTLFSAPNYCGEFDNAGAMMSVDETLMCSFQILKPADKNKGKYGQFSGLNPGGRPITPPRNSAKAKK
PP1 inh confirm = PP1 phosphatase inhibitors, confirmation, biochemical, fluorescence, OMFP substrate, triplicate | shares compounds with PP1 counter | purified PP1alpha | inhibition, % at 6.7 µM | 1,900 compounds, 52% hits | AID 2358, 2010;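 active = mean PP1 inhibition above a set limit taken from the earlier primary screen, cut at about 15% in these data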
PP5 counter = PP5 phosphatase inhibition by PP1 hits, confirmation, counter-screen for PP1 inhibitor project, biochemical, fluorescence, triplicate | inhibition, % at 6.7 µM | purified PP5c, OMFP fluorescence | 1,900 compounds, 4% hits | AID 2360, 2010 | shares compounds with PP1 counter;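 active = mean PP5 inhibition over triplicate wells above about 9.5% taken from the earlier PP1 screen, limit read from the data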
* hit, by the source's call.

What do the screens show for `COc1cccc2cc(/C(C)=N/Nc3nc(-c4cc(C)ccc4C)cs3)c(=O)oc12`?
proKLK7 act: -1; PG9 binder: 0; PP5 primary: 1; JMJD2C inh: 7; NR1D1 modulator: 13; PP1 counter: 20*; PP1 inh confirm: 19*; PP5 counter: 1

How did O=C(NCc1cccc(C(F)(F)F)c1)O[C@H]1CC[C@@]23CCCN2C(=O)CCC[C@H]3C1 do in these assays?
NR1D1 modulator: 5

Results for Cc1cccc(NC(=O)CN2C(=O)N/C(=C\c3ccc(N4CCOCC4)cc3)C2=O)c1 ?
proKLK7 act: -2; PG9 binder: -2; PP5 primary: 0; JMJD2C inh: 10; NR1D1 modulator: 0; PP1 counter: 20*; PP1 inh confirm: 25*; PP5 counter: -4

Results for COC(=O)C1=C(C)N(Cc2ccccc2)C(=NCc2cccc(C(F)(F)F)c2)N[C@H]1c1cccc(F)c1 ?
proKLK7 act: 0; PG9 binder: -1; PP5 primary: 5; JMJD2C inh: 126; NR1D1 modulator: 2; PP1 counter: 18*; PP1 inh confirm: -4; PP5 counter: 3

What do the screens show for `CC(=O)Nc1ccc(NC(=O)CSc2ncnc3sc(C)c(C)c23)cc1`?
proKLK7 act: 0; PG9 binder: -1; PP5 primary: 1; JMJD2C inh: 2; NR1D1 modulator: 6; PP1 counter: 0

What do the screens show for `Cc1ccc(OCc2nnc(SCC(=O)Nc3ccc(S(=O)(=O)Nc4cc(C)nc(C)n4)cc3)n2Cc2ccco2)cc1`?
proKLK7 act: 0; NR1D1 modulator: -2

How did COC(=O)C1=C(C)N(Cc2ccc(F)cc2)C(=S)NC1c1cccc(OC)c1 (stereo not drawn) do in these assays?
proKLK7 act: 0; PG9 binder: 0; NR1D1 modulator: 1

How did Cc1nn(-c2ccc(Cl)cc2)c(Cl)c1/C=N/NC(=O)c1ccc(NS(=O)(=O)c2cccs2)cc1 do in these assays?
proKLK7 act: 0; PG9 binder: -2; PP5 primary: 2; JMJD2C inh: -4; NR1D1 modulator: -4; PP1 counter: 19*; PP1 inh confirm: 15; PP5 counter: 1

What do the screens show for `COCc1cc(N2CCN(C(=O)OC(C)(C)C)C[C@H]2C)ccc1N1CCN(Cc2ccccc2)[C@@H](C)C1`?
proKLK7 act: 0; PG9 binder: -2; NR1D1 modulator: -1

How did CCOC(=O)c1cnc(-n2nc(C)cc2C)nc1NC1CCCC1 do in these assays?
proKLK7 act: -1; PG9 binder: 0; PP5 primary: 2; JMJD2C inh: -1; NR1D1 modulator: 5; PP1 counter: 22*; PP1 inh confirm: 27*; PP5 counter: 1

How did COc1ccccc1NS(=O)(=O)c1cccc(-n2c(O)c(C=Nc3ccccc3C(=O)O)c3ccccc3c2=O)c1 do in these assays?
proKLK7 act: 2; PG9 binder: 1; PP5 primary: 4; JMJD2C inh: -5; NR1D1 modulator: -5; PP1 counter: 23*; PP1 inh confirm: 12; PP5 counter: 1

What do the screens show for `COc1ccc(NC(=O)c2cc3c([nH]c4ccccc43)c(C)n2)cc1`?
proKLK7 act: 1; PG9 binder: -1; PP5 primary: 1; JMJD2C inh: -13; NR1D1 modulator: 2; PP1 counter: -1

Results for CCCC(=O)Oc1ccccc1C1SCc2cc(C)c(C)cc2CS1 ?
proKLK7 act: 1; PG9 binder: -1; PP5 primary: -1; JMJD2C inh: -1; NR1D1 modulator: -4; PP1 counter: 22*; PP1 inh confirm: -2; PP5 counter: -6

Results for O=C(O)c1cc(-c2ccccc2)n(-c2ccc(Cl)cc2Cl)n1 ?
proKLK7 act: -1; PG9 binder: 1; PP5 primary: 1; JMJD2C inh: -12; NR1D1 modulator: 7; PP1 counter: 38*; PP1 inh confirm: 36*; PP5 counter: -2

What do the screens show for `COC(=O)CSc1nc2cc3c(cc2cc1C)OCCO3`?
proKLK7 act: 0; PG9 binder: 0; PP5 primary: 5; JMJD2C inh: -2; NR1D1 modulator: 5; PP1 counter: 3

How did NC(=O)CC(NC(=O)Cc1cccc2ccccc12)c1ccc(NC2CCCCC2)c([N+](=O)[O-])c1 (stereo not drawn) do in these assays?
proKLK7 act: 0; PG9 binder: 0; PP5 primary: 0; JMJD2C inh: 4; NR1D1 modulator: 0; PP1 counter: 20*; PP1 inh confirm: 24*; PP5 counter: -7

What do the screens show for `O=C(Nc1ccccc1)c1ccc2nc(-c3ccco3)c(-c3ccco3)nc2c1`?
proKLK7 act: 0; PG9 binder: 2; PP5 primary: 5; JMJD2C inh: 2; NR1D1 modulator: -5; PP1 counter: 21*; PP1 inh confirm: 7; PP5 counter: -1

Results for O=S(=O)(c1cccs1)N1CCN(Cc2cccc(F)c2)CC1 ?
proKLK7 act: 1; PG9 binder: -1; PP5 primary: 2; JMJD2C inh: 8; NR1D1 modulator: -5; PP1 counter: 27*; PP1 inh confirm: 1; PP5 counter: 0

Results for Cc1ccn2c(Nc3ccccc3C)c(-c3ccccn3)nc2c1 ?
proKLK7 act: 0; PG9 binder: 1; PP5 primary: 4; JMJD2C inh: -26; NR1D1 modulator: -1; PP1 counter: 32*; PP1 inh confirm: 39*; PP5 counter: 3

What do the screens show for `O=C(CCCSc1ccccc1)Nc1nc(-c2ccccn2)cs1`?
proKLK7 act: 0; PG9 binder: 1; PP5 primary: 5; JMJD2C inh: -5; NR1D1 modulator: 6; PP1 counter: 41*; PP1 inh confirm: 39*; PP5 counter: -2

Results for COc1ccc(C2C(C(=O)Nc3cc(Cl)ccc3F)CCC(=O)N2c2ccc(OC)cc2)cc1 (stereo not drawn) ?
proKLK7 act: 0; NR1D1 modulator: 1

What do the screens show for `COc1ccc(C(=O)N(C)[C@H]2C[C@H]3c4[nH]c5c(-c6ccccc6)cccc5c4CCN3C(=O)[C@H]2[C@H](C)O)cc1`?
proKLK7 act: -1; PG9 binder: 0; NR1D1 modulator: 0

Bioassay records: PubChem, several laboratories
